# PubChem BioAssay (NCI)
# This is part of a sample that, as a whole, favours compounds with a hit. Of some 83,000 tested, about 20% had one in any assay.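 Activity criterion: percent growth below 10, measured after cells in 96-well plates were exposed to a single compound concentration for 48 hours.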 Values without a mark were called inactive. Activity calls are given as the source filed them.
# What was measured:
# Assay in all cases: NCI-60 one-dose screen, 48 h (100 = growth as untreated, 0 = no growth, -100 = all killed)
# Conditions in all cases: 10 µM unless noted
# [1] = system: DU-145 prostate
# [2] = system: K-562 leukemia
# [3] = system: MALME-3M melanoma
# [4] = system: MDA-MB-231 breast
# [5] = system: RXF 393 renal
# [6] = system: SF-268 CNS
# [7] = system: SF-295 CNS
# [8] = system: SF-539 CNS
# [9] = system: UACC-257 melanoma
# [10] = system: M14 melanoma
SMILES,growth [1],growth [2],growth [3],growth [4],growth [5],growth [6],growth [7],growth [8],growth [9],growth [10]
COc1cc(C(=O)N(C(C)C)C2CCCCC2)cc(OC)c1OC,112%,98.7%,99.5%,127%,97.4%,98.1%,109%,101%,93.7%,132%
NC(=O)c1nc2c([nH]c1=O)CCCC2,108%,92.2%,101%,118%,97.6%,101%,103%,96.6%,109%,122%
O=C1OCC2=C1C(c1ccc3c(c1)OCO3)CC(=O)N2c1cccc(Cl)c1 (stereo not given),107%,102%,88.4%,101%,96.5%,110%,96%,104%,104%,121%
O=C1CCC(N2C(=O)c3cccc(NCCOCCOCCNC(=O)c4cc5c(o4)C(=O)c4ccccc4C5=O)c3C2=O)C(=O)N1 (stereo not given),-97.8% (active),8.5% (active),-95.2% (active),-2.36% (active),-39.5% (active),-12.2% (active),-93.9% (active),-95.2% (active),-82.5% (active),-66.4% (active)
COc1ccccc1CNCCCCCCCCCCCCN1C(=O)c2ccc3c4c(ccc(c24)C1=O)C(=O)N(CCCCCCCCCCCCNCc1ccccc1OC)C3=O,51.2%,35.2%,97.6%,64.1%,-69.6% (active),69.4%,49.4%,1.92% (active),113%,80.2%
COc1ccc(/C=C2\Oc3cc(C)c(Cl)cc3C2=O)cc1OC,104%,86.6%,99.7%,102%,111%,102%,95.7%,92.7%,101%,96.3%
O=C1c2[nH]cc(CN[C@@H]3CCCN3)c2C(=O)c2c1c(O)c1ccccc1c2O,-98.6% (active),-81.5% (active),-51.9% (active),-96.7% (active),-98.2% (active),-88.2% (active),70.5%,-94.1% (active),-64.9% (active),-72.8% (active)
COc1ccc(-c2cc(=O)oc3c4c(ccc23)OCN(Cc2ccc(F)cc2)C4)cc1,73.4%,24.3%,77.1%,58.9%,57%,82%,27.3%,74.7%,39.6%,54.6%
CCCCC1COc2cccc3c(SCC(=O)N(C)c4cccc5ccccc45)cc[n+]1c23 (stereo not given),105%,88.4%,107%,110%,115%,112%,96.5%,96.7%,101%,82.8%
O=c1[nH]c(=S)c2c(n1CCCO)CCC2,108%,93.4%,92.9%,102%,113%,100%,102%,104%,96.7%,97%
O=C1CC(c2ccsc2)c2snc(-c3ccc(Cl)cc3)c2N1 (stereo not given),19.4%,16.4%,37.7%,90%,25.4%,56.1%,17.1%,32.4%,50%,13.9%
COc1ccc2nc(-n3nc(C)cc3C)c(-n3nc(C)cc3C)nc2c1,128%,114%,108%,103%,104%,119%,98.7%,107%,119%,102%
Cc1ccc2c(N/N=C\c3ccco3)cc(C)nc2n1,59.6%,37.2%,90.7%,68.9%,63.7%,77.5%,69.5%,72%,76.5%,34.6%
Cc1cc(=O)oc2c1ccc1oc(C(=O)c3ccccc3)c(C)c12,98.5%,49.2%,113%,76.3%,99.8%,122%,55.8%,92.5%,100%,77.2%
COc1ccc(/C=N/OCC(O)CN2CCC(O)CC2)cc1OC1CCCC1 (stereo not given),109%,100%,108%,99.7%,115%,94.7%,104%,101%,109%,94.3%
COc1ccc(-c2c(-c3cc4c(c(OC)c3OC)OCO4)noc2N)cc1,12.2%,16.1%,56.7%,48.7%,-13.6% (active),45.8%,2.69% (active),1.11% (active),66.8%,12.6%
COc1cc2cc(Oc3ccc(NC(=O)Nc4cccc(C(F)(F)F)c4)cc3)c(C)nc2cc1OCCN1CCCCC1,-94.1% (active),-49.7% (active),-88.5% (active),-86.8% (active),-70.6% (active),-78.4% (active),-57.4% (active),-92.4% (active),-68.9% (active),-64.1% (active)
COc1ccc(-c2c3c(N)c4c(nc3nc3c2c(C)nn3-c2ccccc2)CCCCC4)cc1,91.6%,24.5%,101%,105%,106%,94.5%,85%,93.9%,93.9%,88.9%
COc1ccc(C(=O)COc2cccc(/C=C3\CSc4ccc(C)cc4C3=O)c2)cc1,109%,29.3%,98.2%,79.4%,71.1%,104%,102%,103%,95.5%,93.8%
Clc1cccc(Cl)c1Nc1ccc2nnc(-c3ccncc3)n2n1,111%,57.1%,98.2%,114%,109%,107%,96%,95.7%,97.8%,99.1%
O=C(N/N=C/c1ccc(OC(F)F)c(OC2CCCC2)c1)c1cnn2c1NC(c1ccccc1)C2 (stereo not given),85.7%,38.6%,108%,81.9%,76.9%,64.2%,80.3%,81%,88.2%,82.9%
CCCCC(=O)N/N=C/c1cc(I)cc(I)c1O,51%,32.1%,75.8%,57%,74.6%,43.1%,41.2%,28.8%,41.8%,56.4%
Brc1ccc(SCN(CSc2ccc(Br)cc2)Cc2ccccc2)cc1,96.8%,81.5%,104%,39.8%,89.9%,45.4%,52.3%,49.8%,93.1%,73.7%
COc1ccc(NS(=O)(=O)c2ccc(-c3cnc(C4CC4)o3)cc2)cc1,81.2%,22.8%,58.3%,69.7%,83.9%,73.2%,50%,65.2%,72.5%,40.9%
COc1nc2c(cc1S(=O)(=O)c1ccccc1)CCc1c-2cnn1-c1cccc(Cl)c1,97%,61.4%,78.7%,89.7%,76.7%,87.2%,80.2%,81.7%,78.7%,83.4%
O=c1c2c(=NCCN3CCCC3)cc3c(=O)n(CCCN4CCOCC4)c(=O)c4c(-c5ccc(CN6CCCC6)cc5)cc(c(O)n1CCCN1CCOCC1)c2c4-3,-26.7% (active),-21.1% (active),-70.1% (active),-46.6% (active),-79.4% (active),-33.1% (active),-12.5% (active),-78.8% (active),-27.1% (active),-78.7% (active)
NC(=O)c1cccc(-n2ccc3cc(NC(=O)Nc4ccc(Cl)c(Cl)c4)ccc32)n1,83.7%,63.4%,85%,79.1%,6.33% (active),83%,68.8%,64.1%,89.9%,78%
